The list is a sample of the results.
aSyn 5UTR act: Activators via SNCA 5'UTR binding, MLPCN | actives 7.1% (n = 300,000) | AID 1814 | activity score, % (tested at 7.5 µM), hits read low | alpha-synuclein 5'UTR reporter, activators screen; in the data active = activity score below about -60%
Starred values were filed as active, the others as inactive.

SMILES | aSyn 5UTR act
COc1ccc(N2Cc3ccccc3/C2=N\C(=O)Nc2ccccc2)cc1 | -64*
COc1cc(/C=C/C(=O)NC(C)(C)C)ccc1OCc1ccccc1 | 59
C/C(=N/O)c1cccc(N2Cc3ccccc3C2)c1 | -74*
CC(=O)N/C(N)=N/c1nc2cc(C)ccc2o1 | -63*
COc1ccc(OCc2cc(C(=O)NC(C)Cn3cncn3)no2)c(Cl)c1 (stereo unspecified) | -62*
CC(C)(C)S(=O)(=O)c1cnc(-c2ccc(Cl)cc2)nc1N | -114*
Cc1cccc2cc(C#N)c(SCC(=O)N3CC(=O)Nc4ccccc43)nc12 | 110
Cn1c(=O)c2c(nc(NCC3CCCC(CN)C3)n2Cc2ccc(Cl)cc2Cl)n(C)c1=O (stereo unspecified) | -84*
COc1ccc(/C=N/NC(=S)Nc2ccccc2[N+](=O)[O-])cc1O | -131*
Cc1ccccc1NC(=O)c1cc2ccccn2n1 | -109*
COc1ccc(CCNC(=O)C2CC(c3ccc([N+](=O)[O-])cc3)=NO2)cc1 (stereo unspecified) | -69*
Cc1cccc(-n2nnc(C(=O)N3CCc4ccccc4C3)c2N)c1 | -71*
c1ccc2oc(-c3ccc4nc[nH]c4c3)nc2c1 | -135*
O=C(/C=C/c1cccc(Cl)c1)Nc1ncccn1 | -76*
Cc1nc2ccccc2c(=O)n1/N=C/c1cn(-c2ccccc2)nc1-c1cccs1 | -67*
O=c1oc2ccccc2cc1-c1cn2cccnc2n1 | -65*
O=C(Nc1ccc(N2CCOCC2)c(Cl)c1)c1ccc(F)cc1 | -140*
Cc1ccc(-c2cc(C(=O)N/N=C/c3c(C)nn(-c4ccccc4)c3C)[nH]n2)cc1 | 66
Cc1ccc(NC(=O)C(=O)c2ccc(C)cc2)cc1 | -208*
Fc1ccccc1-n1cc(-c2ccccc2)[nH]c1=S | -100*
CN(C)CCCN(C(=O)c1cc(-c2cccs2)nc2ccccc12)c1nc2ccc(F)cc2s1 | 99
CC(C)C/C=C1\CCc2c([nH]c3ccccc23)C1=O | -229*
O=C(Nc1nc2ccccc2[nH]1)C1CCC1 | -104*
COc1ccc(NC(=O)c2ccc3c(c2)OCO3)cc1[N+](=O)[O-] | -192*
Cc1ccc2nc(NC(=O)c3ccc4c(c3)OCO4)sc2c1 | -130*
SMILES | aSyn 5UTR act
COCC(C)n1c(SCc2cc(=O)n3cc(C)ccc3n2)nc2ccccc2c1=O (stereo unspecified) | 64
COc1cc(NC(=O)C/C(C)=N/NC(=O)c2ccccn2)c(OC)cc1Cl | -80*
CCC(C)OC(=O)n1ccc(C(=O)Nc2nccs2)n1 (stereo unspecified) | -69*
Fc1cccc(Cl)c1CSc1ccc(-c2cccnc2)nn1 | -80*
C/C(=N\OC(=O)c1ccc(Cl)cc1)c1sc(-c2ccccc2)nc1C | -124*
Cn1c2ccc(CC(=O)O)cc2c2cc(CC(=O)O)ccc21 | -65*
CCc1ccc(OCCCCCn2ccnc2)cc1 | -66*
COc1ccc(/C=C2\CCn3c2nc2ccccc2c3=O)cc1OC | -256*
CCOc1cc(N(CC)CC)ccc1/C=C(/C#N)c1nc2ccccc2[nH]1 | -107*
Cn1ncc([N+](=O)[O-])c1C(=O)Nc1ccc(-c2nc3ccccc3[nH]2)cc1 | -159*
O=c1sc(N2CCN(c3ccccc3F)CC2)nc2ccsc12 | -192*
CCC(=O)Nc1nc2ccc3nc(C)sc3c2s1 | -151*
O=C(NC1CCCC1)c1n[nH]c2ccccc12 | -86*
CCn1c(SCC(O)c2ccccc2)nnc1-c1ccccc1 (stereo unspecified) | -70*
CC1CCC(=C(C#N)c2nc(-c3cc4ccccc4oc3=O)cs2)CC1 (stereo unspecified) | -258*
Oc1[nH]c2ccccc2c1N=Nc1cccc(Cl)c1 | -87*
COc1ccc(OCc2cc(C(=O)NC(C)c3cnn(C)c3)no2)c(Cl)c1 (stereo unspecified) | -106*
COc1cc(/C=N/N=C2/NC(=O)C(CC(=O)O)S2)ccc1OCc1ccc(Cl)cc1 (stereo unspecified) | -149*
COc1ccc(CSc2nnc(SCc3ccc([N+](=O)[O-])cc3)s2)cc1 | -122*
COc1ccc(NC(=O)/C(C#N)=C\c2ccc(Br)o2)cc1 | -114*
O=C(/C=C/c1c(F)cccc1Cl)Nc1cccnc1 | -111*
CCOC(=O)C1CCN(S(=O)(=O)c2c(Cl)ccc3nonc23)CC1 | -309*
CCOC(=O)/C(C#N)=C1/C=CN(c2ccccc2)C=N1 | -79*
CCc1nnc2c3cnn(-c4ccccc4)c3ncn12 | -183*
O=C(COc1ccc(Br)cc1Cl)NC(=O)Nc1ccc2c(c1)OCCO2 | -72*
SMILES | aSyn 5UTR act
Cc1ccccc1C(=O)Nc1ccc(Cl)cn1 | -114*
Oc1ccc(-c2nc3ccccc3s2)cc1 | -68*
Brc1ccc(-c2nc(-c3ccccn3)no2)o1 | 80
O=C(Nc1nccs1)c1ccc2c(=O)n3c(nc2c1)CCCCC3 | -129*
O=C1CC(c2ccccc2)=NN1c1nc(-c2ccccc2)cs1 | -150*
O=C(Cc1csc(Nc2nc(=S)[nH]c3ccccc23)n1)NCCCN1CCN(c2ccccc2F)CC1 | 92
c1ccc(COc2ccc(OCCOCCn3cncn3)cc2)cc1 | -117*
CNc1ccccc1C(=O)OCC(=O)c1ccccc1 | -71*
C[C@H]1O[C@@H](O[C@H]2[C@@H](O)C[C@H](O[C@H]3[C@@H](O)C[C@H](O[C@H]4CC[C@@]5(C)[C@H](CC[C@@H]6[C@@H]5C[C@@H](O)[C@]5(C)[C@@H](C7=CC(=O)OC7)CC[C@]65O)C4)O[C@@H]3C)O[C@@H]2C)C[C@H](O)[C@@H]1O | 112
CC(=O)Nc1nc(-c2ccc3c(c2)CCO3)cs1 | -125*
COc1cc(SC)ccc1C(=O)OCC(=O)NC1CCCC1 | -94*
COc1ccc2c(c1)C(C)=CC(C)(C)N2S(=O)(=O)c1ccc(C)cc1 | -63*
COc1ccc(C(=O)NC(=S)NCC2CCCO2)cc1 (stereo unspecified) | -71*
